# This is a sample that favours compounds with a hit; in the whole collection about 5.6% have one here.
# H9c2 protect = myocardial damage modulation in H9c2 cells. H9c2 cardiomyocytes, H2O2 injury protection, ATPLite, 2 h. protection from H2O2 cell death, % at 20 µM. actives 0.63% (n = 360,000). AID 588492;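 active = compounds giving at least 50% protection of heart cells from peroxide-induced death in the single-dose screen, raw or plate-pattern-corrected value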;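 note: 0% = DMSO wells with peroxide and 100% = DMSO wells without peroxide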
# PfGluPho inh = PfG6PD (Plasmodium falciparum) enzyme inhibition; PfGluPho enzyme, NADPH resazurin-diaphorase fluorescence; actives 0.78% (n = 350,000); inhibition, % at 20 µM;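 active = inhibition reaching at least a set limit at 20 µM in the primary screen, cut at about 59% in these data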;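 note: 0% = DMSO wells with substrate and 100% = DMSO wells lacking glucose-6-phosphate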
# ALR H2O2 inh = inhibitors of human sulfhydryl oxidase ALR | P55789 | purified ALR, DTT oxidation, H2O2 HRP-luminol luminescence | actives 3.8% (n = 290,000) | AID 485317 | inhibition, % (concentration not given with the values);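 active = mean replicate inhibition above about 79%, with every replicate also reaching it, limit read from the data; inconclusive = only one of the two criteria met; inactive = mean below limit and not every replicate reaching it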
# Target sequence (P55789 whole entry, looked up): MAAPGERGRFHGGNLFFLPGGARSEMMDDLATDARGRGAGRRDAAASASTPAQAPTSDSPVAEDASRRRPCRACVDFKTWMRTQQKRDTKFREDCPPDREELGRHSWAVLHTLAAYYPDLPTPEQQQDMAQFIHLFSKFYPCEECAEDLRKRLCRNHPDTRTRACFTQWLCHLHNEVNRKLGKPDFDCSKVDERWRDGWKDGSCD
# M18AAP inhibitor = blocks P. falciparum M18 aspartyl aminopeptidase; recombinant PfM18AAP, H-Glu-NHMec fluorogenic cleavage; inhibition, % at 7.35 µM; actives 1.2% (n = 290,000);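 active = inhibition above the campaign mean inhibition over all tested compounds plus 3 SD, cut at about 28% in these data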;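 note: 0% = plate median of test compound wells and 100% = 2 mM ZnCl2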
# PHOSPHO1 block = inhibitors of human PHOSPHO1 phosphatase; actives 1.1% (n = 290,000); AID 1565; Q8TCT1; inhibition, % at 13.3 µM; recombinant PHOSPHO1, absorbance phosphatase assay; in the data active = inhibition above about 60%
# Target sequence (Q8TCT1 whole entry, looked up): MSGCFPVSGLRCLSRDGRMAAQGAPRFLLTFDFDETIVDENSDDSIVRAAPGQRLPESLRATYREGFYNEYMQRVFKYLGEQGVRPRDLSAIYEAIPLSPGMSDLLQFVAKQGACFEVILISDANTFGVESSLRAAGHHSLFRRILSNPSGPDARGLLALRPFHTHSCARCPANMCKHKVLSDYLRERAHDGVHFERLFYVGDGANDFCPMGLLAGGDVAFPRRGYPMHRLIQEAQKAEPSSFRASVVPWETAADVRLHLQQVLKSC
# Numbers without * were called inactive; ? = inconclusive; . = not tested or not shown.
SMILES,H9c2 protect,PfGluPho inh,ALR H2O2 inh,M18AAP inhibitor,PHOSPHO1 block
CC(=O)CSc1nc2ccc(Nc3nc(N4CCOCC4)nc(N4CCOCC4)n3)cc2s1,-1,-3,99*,3,31
C#CCOCCOCCOCCNc1nc(N2CCN(C(=O)CCCCCCCCCCNC(=O)[C@H]([C@@H](C)CC)n3cc(CCCCN=C(N)N)nn3)CC2)nc(N2CCN(C(=O)CCCCCCCCCCNC(=O)[C@H](CO)n3cc(CCCCCN)nn3)CC2)n1,-1,64*,-12,.,.
COc1ccc(C(=O)N/C(=C\c2cn(S(=O)(=O)N(C)C)c3ccccc23)C(=O)N2CCN(C)CC2)cc1OC,14,16,.,.,.
COc1ccc(/C=N/NC(=O)CCc2n[nH]c(=O)[nH]c2=O)cc1O,9,-7,99*,-1,-5
CCCNC(=S)Nc1ccccc1,-3,11,90*,0,33
O=[N+]([O-])c1ccc(O)c(/C=N/n2c(-c3ccccc3)n[nH]c2=S)c1,3,13,93*,17,-46
O=C(NCc1cccnc1)c1cc(C2CCCN(S(=O)(=O)c3ccccc3)C2)on1 (stereo unspecified),-2,.,.,.,.
CC(C)CN(C(=O)COC(=O)CSc1ccc([N+](=O)[O-])cc1)C1CCS(=O)(=O)C1 (stereo unspecified),0,41,-2,.,.
CCN(C(=O)c1coc(=O)c(Br)c1)c1ccc2c(c1)OCO2,-2,50,15,11,74*
CC1(c2ccc(O)cc2)NC(=O)N(c2ccccc2)N1 (stereo unspecified),13,-9,98*,12,7
Cc1ccc(C2c3c(oc4ccccc4c3=O)C(=O)N2c2nnc(C(C)C)s2)o1 (stereo unspecified),33,-14,97*,-7,3
CCN(CC)CCNc1nc2nonc2nc1NCCN(CC)CC,-3,-7,-1,3,40
O=C(CSc1ncn[nH]1)N1N=C2/C(=C\c3ccco3)CCCC2C1c1ccco1 (stereo unspecified),-5,-16,.,.,.
O=C(Nc1ccc(F)cc1)c1ccc(C(=O)N2CCOCC2)cc1,-1,7,99*,.,.
CC(C)CN1C(=O)NC(NS(=O)(=O)c2ccc(N)cc2)(C(F)(F)F)C1=O (stereo unspecified),-6,6,99*,-1,-4
COc1ccc2ccc(O)c(CN(C)CC(=O)Nc3ccccc3C(F)(F)F)c2c1,-4,21,-47,3,10
CC(=O)Nc1nc(-c2ccc3c(c2)CC(C)N3C(=O)C2CC2)c(C)s1 (stereo unspecified),-2,37,99*,2,32
COc1cccc(Cn2cnc3c(N)c(C)c(C)cc32)c1,-7,40,33,1,45
C/C(=N\Nc1ccc([N+](=O)[O-])cc1[N+](=O)[O-])C(C)(C)C(C(=O)O)C(=O)O,-5,-13,83*,17,1
Cc1cc(C(=O)COC(=O)C23CC4CC(CC(O)(C4)C2)C3)c(C)n1C,0,7,-2,.,.
Cc1csc(=O)n1CC(=O)OCC(=O)Nc1ccc(Cl)cc1F,-1,2,-4,.,.
COc1ccc(NC(=O)C2(C)Cc3c(-c4cccc(C(N)=O)c4)ccnc3O2)cc1OC (stereo unspecified),20,.,.,.,.
CCOC(=O)C(=NCCCN1CCOCC1)NNc1cccc(C(F)(F)F)c1,3,-23,98*,-2,40
CCc1ccc(-c2cc(C)no2)cc1S(=O)(=O)N1CCN(c2ccc(F)cc2)CC1,-2,-4,-1,3,18
COc1cc(/C=C(/NC(C)=O)C(=O)O)cc(Cl)c1OCc1ccc(Br)cc1,-7,-6,95*,3,3
SMILES,H9c2 protect,PfGluPho inh,ALR H2O2 inh,M18AAP inhibitor,PHOSPHO1 block
CCCCc1c(O)nc(SCC(=O)Nc2ccc3c(c2)CCC3)[nH]c1=O,2,-25,99*,1,43
CCOC(=O)Cc1csc(NC(=O)CSc2nc(-c3ccccc3)c(C#N)c(=O)[nH]2)n1,9,-44,98*,-9,-35
COc1cccc(C(=O)Nc2ccc(NC(C)=O)cc2)c1,-1,3,-8,1,18
Cc1csc(NC(=O)CSc2[nH]c(=O)ncc2C)n1,-1,9,99*,.,.
COc1ccccc1N1CCN(S(=O)(=O)c2ccccc2)CC1,1,-1,98*,-10,-14
Cc1noc(C)c1CSc1nc2ccccc2[nH]1,1,8,99*,3,-8
CN(C)S(=O)(=O)c1cc(C(=O)Nc2ccccc2C(=O)NC2CC2)ccc1Cl,0,3,.,.,.
O=c1[nH]c(SCc2ccccc2F)nc2ccccc12,27,-4,-14,3,37
CCCC1NC(=O)c2cc3ccccc3cc2-n2c1nc1cc(Cl)ccc1c2=O (stereo unspecified),-18,4,.,.,.
Cc1oc(-c2ccccc2F)nc1CS(=O)CC(=O)NC1CC1 (stereo unspecified),-3,-11,99*,-11,29
CCOC(=O)C1CCN(C2=NC(=O)/C(=C/c3ccc(O)cc3)S2)CC1,-2,10,98*,15,11
CCCCCCn1c2c(c(=N)c3c1CCC3)CCC2,-9,-20,99*,-8,-14
CCOc1ccc(N(CC(=O)Nc2cccc(Cl)c2)S(=O)(=O)c2c(C)noc2C)cc1,-10,16,97*,-14,6
CCC1CCCCN1C(=O)CSc1nc(N)c(NC(=O)c2ccco2)c(=O)[nH]1 (stereo unspecified),16,-14,85*,9,26
COc1cc(/C=C2/C(=O)N(c3cccc(Br)c3)N=C2C)cc(OC)c1O,-7,28,92*,20,15
COc1ccc(CN2C(=O)C(CC(=O)NCc3ccco3)CC(C(=O)N(C(C)C)C(C)C)=C2C)cc1 (stereo unspecified),-6,2,.,.,.
Cc1ccc(OCCNC(=O)CCNS(=O)(=O)c2ccc3ccccc3c2)cc1,-10,0,-8,.,.
O=C(c1ccc(S(=O)(=O)Cc2ccccc2F)c([N+](=O)[O-])c1)N1CCCC1,-4,-10,4,4,56
O=C(CSc1nc2ccccc2s1)NCc1ccc2c(c1)OCO2,-4,18,98*,2,-22
O=C(CSc1ncccn1)c1ccccc1Br,-7,45,?,13,61*
N#CC1=C(N)NC(SCC(=O)Nc2ccccc2)=C(C#N)C12CCCC2,-16,10,95*,5,52
O=[N+]([O-])c1cccnc1N1CCN(c2ccc(F)cc2)CC1,17,-5,98*,-12,28
CC(C)N1C(=O)CC(Nc2ccc(N3CCOCC3)cc2)C1=O (stereo unspecified),-1,12,99*,21,15
Cc1oc(-c2ccccc2F)nc1CSCC(=O)NC1CC1,1,5,-29,9,75*
CCN(CC(=O)NCc1cccs1)C(=O)c1cccc(S(=O)(=O)N(CC)c2ccccc2)c1,0,-4,.,.,.
SMILES,H9c2 protect,PfGluPho inh,ALR H2O2 inh,M18AAP inhibitor,PHOSPHO1 block
CCSc1nnc([C@@H]2CCCN2C(=O)OC(C)(C)C)o1,-1,3,.,-1,67*
CC1(C(=O)NS(=O)(=O)Cc2ccccc2C(F)(F)F)CCN1C(=O)C/C=C/c1ccccc1 (stereo unspecified),-7,.,.,.,.
CCC(=O)c1ccc(OCC(=O)N2CCN(S(=O)(=O)c3ccc(Cl)s3)CC2)cc1,-6,-1,.,.,.
O=C(NNc1c2ccccc2nc2ccccc12)c1cccc(O)c1,51*,-8,99*,8,10
CC(=O)c1c(C)[nH]c(C(=O)Nc2ccc(N3CCCCCC3)cc2)c1C,2,27,.,.,.
CCOC(=O)Cc1cnc(NC(=O)CSc2nc(C)c(CC)c(=O)[nH]2)s1,3,-16,99*,7,-10

# Screens (PubChem)
